# About 83,000 compounds went through this panel and 20% of them were active in at least one assay; those are over-represented in the sample as a whole.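 In brief: 96-well plates, 48 h treatment, single concentration, percent growth endpoint.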 A number with no mark means an inactive call. Activity calls are given as the source filed them. How the source made its calls: active means growth percent below 10; inactive means the rest.
# Experiments:
# Assay in all cases: NCI-60 one-dose screen, 48 h (100 = growth as untreated, 0 = no growth, -100 = all killed)
# Settings in all cases: 10 µM unless noted
# NCI-H23 lung = tested on: NCI-H23 lung
# NCI-H226 lung = tested on: NCI-H226 lung
# NCI-H322M lung = tested on: NCI-H322M lung
# HOP-62 NSCLC = tested on: HOP-62 NSCLC
# NCI-H460 lung = tested on: NCI-H460 lung
# HOP-92 NSCLC = tested on: HOP-92 NSCLC
# NCI-H522 lung = tested on: NCI-H522 lung
# 786-0 renal = tested on: 786-0 renal
# COLO 205 colon = tested on: COLO 205 colon
# A549/ATCC NSCLC = tested on: A549/ATCC NSCLC
Compound,growth (NCI-H23 lung),growth (NCI-H226 lung),growth (NCI-H322M lung),growth (HOP-62 NSCLC),growth (NCI-H460 lung),growth (HOP-92 NSCLC),growth (NCI-H522 lung),growth (786-0 renal),growth (COLO 205 colon),growth (A549/ATCC NSCLC)
CNC(=O)c1[nH]cc(-c2ccc(OC)cc2)c1-c1cc(OC)c2c(c1OC)OCO2,97.6%,97.8%,96.2%,85.3%,105%,89.6%,101%,96.7%,118%,–
C=C1C(=O)O[C@H]2[C@H]1CC/C(COC(=O)C(=O)c1cn(C)c3ccc(Cl)cc13)=C\CC[C@@]1(C)O[C@@H]21,-60.1% (active),-71.4% (active),-68.9% (active),-70.1% (active),-69.8% (active),-82.9% (active),-65.8% (active),-97.6% (active),-64.7% (active),–
Oc1c(Br)cc(Br)c2ccc(Cn3cc(-c4ccccc4C(F)(F)F)nn3)nc12,106%,98.6%,104%,103%,101%,88.8%,24.6%,105%,95.7%,–
Fc1cc2c(cc1Cl)N(c1ncnc3ccc(-c4ccc5n[nH]nc5c4)cc13)CC2,79.6%,88.1%,54.5%,72.3%,97.1%,31.5%,67.3%,78.6%,109%,–
CCOC(=O)Cc1cnc(N/N=C(\C)c2cc3ccccc3o2)s1,86.5%,80.5%,93.6%,68%,94.4%,86.9%,42%,97.3%,108%,–
CCNCCNc1cc(C2CCCCC2)c(C#N)c2nc3ccccc3n12,44.7%,15.3%,-3.13% (active),16.1%,-23.4% (active),-24.5% (active),-9.52% (active),4.62% (active),-52.8% (active),3.05% (active)
CC(=O)c1c(C)nc(SCC(=O)Nc2cccc(O)c2)n1-c1ccc(Cl)cc1,94.3%,107%,91.2%,105%,94.5%,100%,83.9%,102%,118%,–
C[PH+](c1nc2ccccc2nc1[PH+](C)C(C)(C)C)C(C)(C)C.C[PH+](c1nc2ccccc2nc1[PH+](C)C(C)(C)C)C(C)(C)C.[Au+].[Cl-] (stereo unspecified),-90.2% (active),-60.4% (active),-94% (active),-94.3% (active),-85.5% (active),-81.5% (active),-88.7% (active),-96.6% (active),-100% (active),–
NC(N)=NCCCCCNc1noc(Cc2c[nH]c3cc(Br)ccc23)n1,64%,63.2%,77.3%,58.3%,68%,16.2%,47.8%,91.7%,64.7%,–
O=[N+]([O-])c1cccc(-c2nc3cc4nc5ccccc5[nH]c4cc3n2)c1,90.1%,105%,97.7%,95.7%,112%,113%,92.6%,91.9%,114%,92.6%
COc1ccccc1N1CCCCC1,102%,104%,108%,90.4%,109%,104%,93.8%,95.8%,113%,–
c1ccc(Cn2cc3c(c2)-c2oncc2CC3)cc1,46.6%,53%,60.4%,21.1%,8.32% (active),65.4%,21.3%,37.1%,15.9%,23.2%
CC(C)c1ccc(-n2c(=S)[nH]c3sc4cc(O)ccc4c3c2=O)cc1,98.6%,92.5%,90.4%,102%,101%,80.2%,99.9%,103%,102%,–
COc1c(B(O)O)cccc1-c1cc(C)c2c(ccc3[nH]ncc32)n1,78.4%,89.7%,74.3%,46.3%,71%,41.8%,62.6%,40.9%,93.3%,75.1%
CCSc1nc2scc(C)c2c(=O)[nH]1,95.1%,99.2%,104%,106%,102%,101%,94.6%,94%,111%,99.2%
NNc1nc(-c2cccnc2)nc2c1sc(=S)n2-c1ccccc1,102%,105%,101%,69.1%,107%,84.9%,58.7%,89.7%,98.4%,–
COc1cccc(CNc2ccc3ncnc(Nc4ccc(F)c(Cl)c4)c3c2)c1,69.6%,71.4%,34.1%,82.5%,78%,76.8%,18.6%,71.2%,91.3%,–
O=C(c1ccncc1)N1N=C(c2ccc(Cl)cc2)C[C@H]1c1cn(-c2ccccc2)nc1-c1ccccc1,91.5%,89.9%,92.7%,92.8%,88.2%,67%,96.1%,97.9%,119%,–
N#Cc1c(-c2ccccc2)cc(-c2ccccc2)n(CCCC(=O)Nc2ccccc2N)c1=O,73.5%,73.9%,102%,64.7%,33.5%,62.1%,32.4%,63.9%,92.3%,–
CCN(CC)Cc1cc(C=C2C(=O)NC(=S)NC2=O)cc(OC)c1O,98.1%,107%,103%,106%,104%,104%,104%,104%,117%,–
CCCCCCCCCc1ccc(OCCOCCOCCOCCOCCOCCOCCOCCOCCO)cc1,7.69% (active),17.3%,57.3%,128%,11.2%,-9.71% (active),-9.88% (active),27.4%,109%,–
Cn1ccnc1C(=O)/C=C/c1ccc(C(=O)Nc2ccc(Cl)cc2)cc1,-18.7% (active),16.8%,0.414% (active),-4.38% (active),-28.7% (active),17%,-5.14% (active),-78.8% (active),1.1% (active),–
O=C1/C(=C/c2cccc(F)c2)CN(C(=O)C(Cl)Cl)C/C1=C\c1cccc(F)c1,-75.3% (active),0.29% (active),-44.1% (active),-25.8% (active),-63% (active),-58% (active),-80.3% (active),-77% (active),-60% (active),–
COC(=O)/C=C1/SC(=Nc2ccc(C(F)(F)F)cc2)N(CCc2c[nH]c3ccc(O)cc23)C1=O,18.6%,1.54% (active),6.96% (active),-26.6% (active),-60% (active),-54% (active),-40.6% (active),-59.5% (active),-58.9% (active),18.1%
CCCn1cc2c(=O)nc3sc(Cc4ccccc4)c(C)n3c2n1,103%,107%,98.5%,102%,101%,88.4%,–,99.1%,109%,83.5%
COc1ccc(Nc2nnc(-c3ccc(OC)c(OC)c3)o2)cc1,74.1%,85.3%,87.4%,84.9%,100%,66.4%,–,91.9%,99.5%,83.9%
CCOC(=O)C/C(=N\Nc1cc(=O)[nH]c2ccc(Br)cc12)C(=O)OCC,91.2%,86.9%,92.9%,95.9%,101%,76.2%,–,106%,107%,106%
O=c1[nH]c(Cc2nc3ccccc3s2)nc2cc(Br)ccc12,86.1%,76.8%,88.8%,37.6%,53.3%,84.9%,–,68%,88.3%,61%
O=C1/C(=C/c2cn(-c3ccccc3)nc2-c2ccccc2)SC(=S)N1C1CCCCC1,96.1%,92%,105%,101%,103%,46.9%,–,106%,117%,–

# Reference: PubChem BioAssay (NCI)
